The structures appear in SMILES notation. Results filed as inconclusive are left out. Unmarked numbers belong to inactive results. Activity calls are given as the source filed them. Unless noted, the call rests on the fitted dose curve; in most records, active means well fitted curve in the direction sought with a large enough effect; inconclusive means small, poorly fitted or top-dose-only effect, or another doubt; inactive means no such curve, though single readings can be large; an effect the other way counts as inactive or inconclusive.

For assay [1], the target named is Calcium and integrin-binding protein 1 (Homo sapiens) (UniProt Q99828). In words: Primary qHTS for Identification of Calcium Integrin Binding Protein 1 (CIB1) Competitor (AID 1508620).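 Further: GST tagged CIB1 binding a fluorescein labelled alphaIIb integrin peptide tracer; top concentration of the series differs between compounds.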 In outline: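 CIB1-GST (1 uM final) and compound incubated 15 min at room temperature before adding FITC-alphaIIb peptide tracer (100 nM final). Competition for binding read by fluorescence polarization (ex 480, em 540) after another 15 min at room temperature.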
(In qHTS, concentration-response curves come from the screen itself.)

The target in assay [2] is Cytochrome P450 2D6 (Homo sapiens) (UniProt P10635). In words: Cytochrome P450 family 2 subfamily D member 6 (CYP2D6) small molecule antagonists: luciferase biochemical (cell-free) qHTS assay (AID 1645840; active means well fitted curve in the direction sought with a large enough effect in the repeat runs; an effect the other way counts as inactive or inconclusive; further: nearly all actives have a fitted effect of over 55% in size; further: potency means the concentration at half of the fitted maximal effect; on activity change, negative = inhibition: series mostly up to about 57 µM). In outline: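 P450-Glo luminescent screen: recombinant CYP2D6 enzyme–proluciferin substrate mix preincubated with compound 10 min at room temperature, then NADPH regeneration added for 1 h at room temperature. Detection reagent added for 20 min; luciferin light read as relative luminescence units.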

Assay [3] has as its target Cytochrome P450 2C9 (Homo sapiens) (UniProt P11712). Put plainly: Cytochrome P450 family 2 subfamily C member 9 (CYP2C9) small molecule antagonists: luciferase biochemical (cell-free) qHTS assay (AID 1645842; active means well fitted curve in the direction sought with a large enough effect in the repeat runs; an effect the other way counts as inactive or inconclusive; further: nearly all actives have a fitted effect of over 55% in size; further: potency means the concentration at half of the fitted maximal effect; on activity change, negative = inhibition: series mostly up to about 57 µM). The method, boiled down: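 Luminescence, after 20 min with luciferin detection reagent, reflected CYP2C9 turnover during a 1 h NADPH-driven reaction at 37C. Enzyme-substrate mix contained 0.4% bovine serum albumin and was preincubated with compound 10 min at room temperature.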

The nature of assay [4]: Primary qHTS for inhibitors of nuclear receptor binding SET domain protein 2 (NSD2) in an isogenic RCH-ACV NSD2 p.E1099K mutant (9B) (AID 1645876). Further: nearly all actives have a fitted effect of over 70% in size. Further: potency means the concentration at half of the fitted maximal effect.
Assay [5] is described as follows: Primary qHTS for inhibitors of nuclear receptor binding SET domain protein 2 (NSD2) in an RCH-ACV wild type WT cells (2C) (AID 1645877). Further: nearly all actives have a fitted effect of over 70% in size. Further: potency means the concentration at half of the fitted maximal effect.
On the % scale 0 is the no-effect control and ±100 the full control effect.

Cytochrome P450 2C9 (Homo sapiens), sequence (P11712 whole entry, looked up): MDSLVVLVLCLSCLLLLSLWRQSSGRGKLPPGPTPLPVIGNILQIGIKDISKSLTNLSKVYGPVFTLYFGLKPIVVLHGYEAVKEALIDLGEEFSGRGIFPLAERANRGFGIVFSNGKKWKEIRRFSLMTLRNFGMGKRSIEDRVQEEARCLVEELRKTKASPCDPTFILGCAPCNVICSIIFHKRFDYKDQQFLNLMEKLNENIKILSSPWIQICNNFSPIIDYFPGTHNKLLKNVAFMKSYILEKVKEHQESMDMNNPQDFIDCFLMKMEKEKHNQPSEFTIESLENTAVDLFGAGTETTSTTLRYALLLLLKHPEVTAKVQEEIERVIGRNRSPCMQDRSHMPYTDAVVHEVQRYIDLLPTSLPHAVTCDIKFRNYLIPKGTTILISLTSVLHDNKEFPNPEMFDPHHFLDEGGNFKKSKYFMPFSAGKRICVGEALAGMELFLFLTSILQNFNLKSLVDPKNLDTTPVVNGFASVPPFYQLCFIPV
Calcium and integrin-binding protein 1 (Homo sapiens), sequence (Q99828 whole entry, looked up): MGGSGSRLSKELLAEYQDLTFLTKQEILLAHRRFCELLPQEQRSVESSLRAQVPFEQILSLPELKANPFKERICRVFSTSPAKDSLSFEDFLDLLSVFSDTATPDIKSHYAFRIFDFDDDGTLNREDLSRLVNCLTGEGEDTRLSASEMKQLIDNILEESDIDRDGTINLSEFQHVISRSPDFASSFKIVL
Cytochrome P450 2D6 (Homo sapiens), sequence (P10635 whole entry, looked up): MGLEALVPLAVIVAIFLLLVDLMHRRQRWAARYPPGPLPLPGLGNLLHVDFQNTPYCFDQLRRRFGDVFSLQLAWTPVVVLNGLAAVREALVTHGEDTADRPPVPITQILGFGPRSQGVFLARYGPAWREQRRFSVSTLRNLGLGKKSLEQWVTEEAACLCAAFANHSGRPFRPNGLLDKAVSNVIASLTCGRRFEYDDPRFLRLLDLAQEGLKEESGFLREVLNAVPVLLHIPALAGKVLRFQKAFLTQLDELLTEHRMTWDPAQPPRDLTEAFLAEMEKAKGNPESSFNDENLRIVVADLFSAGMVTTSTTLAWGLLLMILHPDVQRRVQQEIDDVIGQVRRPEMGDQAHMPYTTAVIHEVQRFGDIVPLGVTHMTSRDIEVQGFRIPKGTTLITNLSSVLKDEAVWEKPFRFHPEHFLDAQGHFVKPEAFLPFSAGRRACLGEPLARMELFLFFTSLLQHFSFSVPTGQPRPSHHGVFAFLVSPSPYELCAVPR

For `CNc1nc(Nc2cn(C(C)(C)C#N)nc2C)ncc1C(F)(F)F`, the Potency result in assay [1], in assay [2], in assay [4] and in assay [5] was “inactive” each time. In addition, in assay [3], the Potency was 7.56 µM (active).

In the case of `O=C(NC1CCN(CC(F)(F)F)CC1)c1ccc(-c2cccc(F)c2)nc1`, the Potency entry in assay [1], in assay [2], in assay [3], in assay [4] and in assay [5] was “inactive” in each case.

On to `CC1(C)[C@H]2C[C@H](C/C=C\CCCC(=O)O)[C@@H](NC(=O)c3csc4ccc(O)cc34)[C@@H]1C2`, for which the Potency entry in assay [1], in assay [2], in assay [4] and in assay [5] was “inactive” each time. Moreover, in assay [3], the Potency was 1.34 µM (active).

Regarding `CCOc1nc2c(N)ncnc2n1CC`, the Potency result in assay [1], in assay [2], in assay [3], in assay [4] and in assay [5] was “inactive” in each case.

For `Cc1nc2ccccc2c(-c2ccc3c4c(ccnc24)CCO3)c1[C@H](OC(C)(C)C)C(=O)O`, the Potency entry in assay [1], in assay [2], in assay [3], in assay [4] and in assay [5] was “inactive” each time.

In the case of `c1ccc2c(Nc3nnc(-c4ccncc4)s3)cccc2c1`, the Potency entry in assay [1], in assay [2], in assay [4] and in assay [5] was “inactive” in each case. In assay [3], the Potency was 6.01 µM (active).

Consider `CCC1(O)CC2c3cc(OC)c(OC)cc3CCN2CC1CC(C)C` (configuration not stated), for which the Potency result in assay [1], in assay [3], in assay [4] and in assay [5] was “inactive” each time. Moreover, the Potency in assay [2] was 0.849 µM (active).

Regarding `Cc1cc(CNC(=O)c2cc(C(=O)NCc3ccc(F)c(C)c3)ncn2)ccc1F`, the Potency entry in assay [1], in assay [2], in assay [3], in assay [4] and in assay [5] was “inactive” each time.

With `O=C(O)[C@H](Cc1ccccc1)Oc1ccc(-c2ccccc2)cc1`, the Potency entry in assay [1], in assay [2], in assay [4] and in assay [5] was “inactive” in each case. Further, the Potency in assay [3] is 9.52 µM (active).

Take `Oc1ccc(CC2NCCc3cc(O)c(O)cc32)cc1` (configuration not stated): the Potency entry in assay [1], in assay [2], in assay [3], in assay [4] and in assay [5] was “inactive” in each case.

For `O=C(O)c1cc(C(F)(F)F)ccc1N1CC[C@H](OCc2ccccn2)C1`, the Potency entry in assay [1], in assay [2], in assay [4] and in assay [5] was “inactive” in each case. For the same compound, the Potency in assay [3] is 19 µM (active).

As to `COc1ccc(Oc2c(Cl)cnn(C3c4ccccc4-c4ccccc43)c2=O)cc1`, the Potency result in assay [1], in assay [2] and in assay [4] was “inactive” each time. Besides, in assay [3], the Potency is 9.52 µM (active).

Take `COc1ccc(C(=O)NCc2cc(C(C)C)no2)cc1OC1CCN(C)CC1`: the Potency result in assay [1], in assay [2], in assay [3], in assay [4] and in assay [5] was “inactive” throughout.

As for `CN1CCN(c2nc(-c3ccc(C(=O)NC4(C(=O)NCC#N)CCCCC4)cc3)cs2)CC1`, the Potency entry in assay [1], in assay [2], in assay [4] and in assay [5] was “inactive” throughout. The Potency in assay [3] was 12 µM (active).

`COc1ccc(OC)c(C2C(C#N)=C(N)Oc3n[nH]c(-c4ccc5ccccc5c4)c32)c1` (configuration not stated): the Potency result in assay [1], in assay [4] and in assay [5] was “inactive” throughout. In addition, the Potency was 7.56 µM (active) in assay [2] and 10.7 µM (active) in assay [3].

Take `CN[C@H](CNC(=O)N1CCC[C@@H]([C@@H](OCCNC(=O)OC)c2cccc(Cl)c2)C1)C[C@H]1CCCOC1`: the Potency entry in assay [1], in assay [3], in assay [4] and in assay [5] was “inactive” throughout. Also, in assay [2], the Potency was 19 µM (active).

As for `COc1ccc(-n2[nH]c3c(cnc4ccccc43)c2=O)cc1`, the Potency entry in assay [1], in assay [2], in assay [3], in assay [4] and in assay [5] was “inactive” each time.

`CCCCS(=O)(=O)NC(Cc1ccc(OCCCCC2CCNCC2)cc1)C(=O)O` (configuration not stated): the Potency result in assay [1], in assay [2], in assay [3], in assay [4] and in assay [5] was “inactive” in each case.

In the case of `Cc1ccc(-n2nc(C(C)(C)C)cc2NC(=O)Nc2cc(COc3cccnc3)[nH]n2)cc1`, the Potency entry in assay [1] was “inactive”. Besides, the Potency in assay [2] was 15.1 µM (active); in assay [3], 7.56 µM (active); in assay [4] it was 18.3 µM (active); in assay [5], 9.16 µM (active).

Consider `O=C(Cn1c2ccccc2c2nc3n(c(=O)c21)CCS3)N1CCCC1`, for which the Potency entry in assay [1], in assay [2], in assay [3], in assay [4] and in assay [5] was “inactive” throughout.

Take `CC1(C)CC=C(C#Cc2ccccc2)c2cc(/C=C/c3ccc(C(=O)O)cc3)ccc21`: the Potency result in assay [1], in assay [2] and in assay [4] was “inactive” each time. Also, the Potency in assay [3] was 19 µM (active).

Turning to `CNC(C)C(=O)NC(C(=O)N1CCCC1C(=O)Nc1cccc2ncccc12)C(C)C` (configuration not stated), the Potency entry in assay [1], in assay [2], in assay [3], in assay [4] and in assay [5] was “inactive” throughout.

Take `CC[C@@H](C)[C@H](N)C(=O)N1Cc2ccccc2C1`: the Potency result in assay [1], in assay [3] and in assay [4] was “inactive” throughout. Besides, in assay [2], the Potency is 13.5 µM (active).

On to `O=C(O)[C@H]1Cc2ccccc2CN1`, for which the activity change, negative = inhibition in assay [1] is 5.95% [at 12.4 µM]; in assay [2], 4.56% [at 11.5 µM]; in assay [3] it was 2.02% [at 11.5 µM]. The outcome in assay [4] and in assay [5] was “inactive [at 4.96 µM]” each time.

With `Nc1ncnc2c1C(=O)N(c1ccc(C3CCC(CC(=O)O)CC3)cc1)CCO2` (configuration not stated), the Potency result in assay [1], in assay [2], in assay [3], in assay [4] and in assay [5] was “inactive” each time.

As for `COc1ccccc1Oc1c(NS(=O)(=O)c2ccc(C)cn2)nc(-c2ccncc2)nc1OC`, the Potency entry in assay [1], in assay [2], in assay [4] and in assay [5] was “inactive” in each case. Moreover, the Potency in assay [3] was 26.8 µM (active).

On to `CCC(C)C(N)C(=O)NCCN1CCOCC1` (configuration not stated), for which the Potency result in assay [1], in assay [2], in assay [3], in assay [4] and in assay [5] was “inactive” in each case.

In the case of `CCCN(CCN1CCN(c2ccccc2OC)CC1)C1CCc2ncsc2C1` (configuration not stated), the Potency entry in assay [1], in assay [3], in assay [4] and in assay [5] was “inactive” throughout. For the same compound, in assay [2], the Potency is 1.9 µM (active).

With `Nc1nc(COC(=O)c2ccc([N+](=O)[O-])cc2)nc(Nc2ccccc2)n1`, the Potency entry in assay [1], in assay [2], in assay [4] and in assay [5] was “inactive” throughout. Further, in assay [3], the Potency is 21.3 µM (active).

Source of the values: PubChem BioAssay (NCATS).
